Test results from ChEMBL document CHEMBL3988442, “University of Dundee, Small-Polar-MMV Screening Library” (2021).

target: AMP-activated protein kinase, AMPK (Homo sapiens) (UniProt P54646+O43741+P54619+Q9UGJ0+Q9Y478+Q13131+Q9UGI9); test: AMP-dependent Kinase enzyme assay. An in vitro enzyme assay that detects ADP turnover that is directly proportional to AMPK activity. This uses naive AMPK that is activated during the assay with MK-8722; type: functional; parameters: scale not given: direction of the effect not stated beside the values; details: 30 µM

Structure (SMILES) | Percent Effect [%]
O=C(Cc1ccc2c(c1)CCC2)NC1CCN(Cc2ccccc2)CC1 | -0.352
CC(C)CN(C(=O)Nc1cccc(C(=O)N(C)C)c1)C1CC1 | 0.783
Cc1cc(N2Cc3cnn(CCO)c3C2)nc(-c2ccccc2O)n1 | 28.4
c1ccc(CCN2CCN(C3CCOC4(CCOCC4)C3)CC2)cc1 (centres undefined) | -8.46
CSCCC1c2nc[nH]c2CCN1Cc1[nH]c2ccc(F)cc2c1C (centres undefined) | 2.26
O=C1C(N2CCOCC2)CCCN1Cc1cccc(C(F)(F)F)c1 (centres undefined) | 5.78
COC(=O)c1cccc(C(=O)N(CCC#N)CC(C)(C)C)c1 | 2.62
O=C(O)C1(O)CCN(c2ccc3cccc(Cl)c3n2)CC1 | 13.6
CCOc1ccc(NC(=O)NCCCN(C)S(C)(=O)=O)cc1C | -4.23
Cn1nccc1-c1cccc(CC2CCN(S(C)(=O)=O)C2)n1 (centres undefined) | 8.3
Cc1nsc(N2CCCN(CC(=O)N(C)C3CC3)CC2)n1 | 7.25
COc1ccc(C2(C(=O)N3C[C@@H](C(=O)O)[C@H](C(C)C)C3)CC2)cc1 | 2.55
CN1CC(c2n[nH]c(=O)n2-c2cccc(Cl)c2)CC1=O (centres undefined) | -12.1
Cc1noc(C)c1-c1n[nH]c2c1CN(S(=O)(=O)c1cccs1)CC2 | 2.21
O=C1CCC2(CCCN(CCn3cc(Cl)cn3)C2)CN1C1CCCC1 (centres undefined) | 14.4
CCOc1ccc(Oc2cc(CN)ccn2)cc1 | -43.1
COc1ncc(NCc2ccsc2)cc1C(N)=O | 5.38
CC(C)c1nn(C)c(Cl)c1CNCC(=O)N1CCN(C)CC1 | -14.6
CCc1nn(C)c(Cl)c1CN1CCC2(C1)CN(C)C(=O)O2 (centres undefined) | 6.22
Cc1cccc(C(C(=O)NC(C)(C)CN2CCOCC2)N(C)C)c1 (centres undefined) | -14.1

Structure (SMILES) | Percent Effect [%]
N#Cc1c(N)nc2c(c1C1CCOC1)CCc1cc(O)ccc1-2 (centres undefined) | 32
O=S(=O)(c1cn[nH]c1)N1CCC(O)(CN2CCOCC2)C1 (centres undefined) | 3.92
COc1ccccc1OCCc1nnc(NC(=O)C2CC23CCC3)s1 (centres undefined) | 8.73
COc1ccc(OC2CCN(C(=O)c3ccc(C(C)=O)s3)CC2)cc1 | -2.68
CC(=O)N[C@H]1CCO[C@@H](c2cccc(NC(=O)c3ccc(=O)[nH]n3)c2)C1 | 14.1
COc1ccc(N2CCN(C(=O)CCCc3cn[nH]c3)CC2=O)cc1 | -3.84
CC(C)CNC(=O)c1[nH]nc(C2CC2)c1Br | -2.23
O=C(COc1cccnc1)NCc1nncn1C1CCCCC1 | -3.67
Cc1ccc(N2C[C@@H]3CN(C(=O)NC4CCCC4)C[C@]3(C(=O)O)C2)nn1 | -1.71
Cn1ccnc1CN1CCCC1CCc1ccccc1 (centres undefined) | -8.09
CCOCCN1CCN(c2ccc(C#N)cn2)CC1CC (centres undefined) | 6.68
Cn1cccc1C(=O)NCc1ccnc(C2CCCOC2)n1 (centres undefined) | 6.83
CC(c1ccc(F)cc1F)N1CCN(CCC(=O)NC(N)=O)CC1 (centres undefined) | -3.39
Cc1ccc(C(=O)NC2CCCN(C)C2)c(=O)[nH]1 (centres undefined) | -3.1
CC(O)c1cnn(-c2ccccc2)c1 (centres undefined) | 12.6
Cc1nsc(C(=O)NCCCc2ccccc2)n1 | 1.51
CCn1cnnc1CNS(=O)(=O)N1CCCC1c1ccc(C)o1 (centres undefined) | 0.967
Cc1cc(NC(=O)CO)nn1-c1ccc(Cl)cc1Cl | -3.56
COc1cccc2ccc(N3CCC(O)(c4ccc(C)cn4)CC3)nc12 | 11.8
